Measurements reported in the supplement of paper PMC6555819.

Assays:
Assay in all cases: PBM binding z-score (relative to random genomic background probes); higher = stronger binding; sequences stand for … in GC…GCGATTGACAGCGTAGAATGAAGG
[1] = system: RARb homodimer (NR concentration 270 nM)
Outline: (§1)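 Custom Agilent 4×180K protein-binding microarrays carried double-stranded probes, each with a 34-nt variable region. These regions held direct-repeat seeds, single-nucleotide variants, half-site ablations and random human genomic background sequences. Ligand-free nuclear receptor dimers were incubated on the arrays for 1 h, antibodies against each partner (one per run) detected binding, and scanned fluorescence was regression-normalized. Binding z-scores take the random background probes as reference.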

[2] = system: RARg:RXRa (NR concentration 270 nM, RXRa partner concentration 90 nM)
Outline: as §1

[3] = system: RARg homodimer (NR concentration 270 nM)
Outline: as §1

[4] = system: RXRa DBDmut IVT, anti-RXR (DBD mutation: RXRa K156A/R161A, NR concentration 90 nM)
Outline: as §1

[5] = system: RXRa homodimer (NR concentration 180 nM)
Outline: as §1

[6] = system: THRa:RXRa (NR concentration 90 nM, RXRa partner concentration 90 nM)
Outline: as §1

[7] = system: THRa homodimer (NR concentration 90 nM)
Outline: as §1

[8] = system: VDR homodimer (NR concentration 270 nM)
Outline: as §1

Row | Sequence | PBM binding z-score [1] | PBM binding z-score [2] | PBM binding z-score [3] | PBM binding z-score [4] | PBM binding z-score [5] | PBM binding z-score [6] | PBM binding z-score [7] | PBM binding z-score [8]
1 | GCAGACAGGTGAAACGCAGGTAACACAGGGTGGC | 0.0703 | 1.1 | 0.467 | -0.772 | 0.886 | 1.26 | -0.435 | -0.401
2 | ATATGTAGGTTAGCTGGGGTCAATCAGACTAGGC | 3.82 | 4.3 | 3.37 | 1.26 | 5.42 | 5.12 | 2.82 | 3.44
3 | CGAACAAGGTCAAGGACAGTGAATCTCCGCACGC | 4.07 | 6.08 | 6.35 | 3.61 | 6.26 | 4.03 | 2.93 | 2.3
4 | CCGACTGGGGCTAAGGTTACCATACTCAGTACGA | 1.12 | 0.783 | 0.678 | 0.382 | 0.902 | 2.39 | 1.68 | 0.443
5 | CCTACTGGGCCAAAGTCATTGATCAGTCAAAGCA | -0.0618 | -0.124 | -0.109 | -0.332 | -0.525 | -0.226 | -0.645 | -0.635
6 | CCTAGTTGGTCACGAGGTCACACACCGGATATGA | 4.65 | 5.36 | 4.66 | 1.84 | 5.19 | 4.43 | 4.41 | 3.84
7 | TCTTGTAGATCAATAGAGGGTAAGAAAGTGCGCT | 0.255 | 0.119 | 0.175 | 1.1 | 0.491 | 0.828 | -0.673 | 0.445
8 | GCTAGCAGGCCATTTGGGTCTCTCAATGACGGGC | -0.614 | -0.279 | -0.301 | -0.264 | -0.294 | 0.0257 | -0.703 | -0.774
9 | TGTCAAAGTTCATAGGTAACGTAAGTATCCACAC | 3.62 | 5.31 | 5.2 | 4.28 | 5.16 | 2.58 | -0.00989 | 4.46
10 | GATACAGGATCAGCTAGAGGCCAGAGTATGGAAA | -0.0727 | 1.16 | 0.363 | -0.823 | 0.154 | -0.0869 | -1 | -0.773
11 | TCTTGTAGATCAATAGAGGTTAAAAAAGTGCGCT | 1.19 | 0.821 | 0.586 | 0.81 | 1.39 | 2.21 | -0.13 | 0.48
12 | GTTGCTAGGTCAACTGATGGTCAGCTAAAGCTCG | 3.54 | 5.4 | 5.9 | 1.48 | 3.11 | 3.09 | 1.46 | 0.164
13 | TGAATGAGGTTAAAGTTCAGGGAACGTGGCGTCG | 3.35 | 4.76 | 2.66 | 1.93 | 6.97 | 3.63 | 0.772 | 2.62
14 | CTCGAAAGGTCGTGCTCAGGTGACTATACCAAAC | 3.17 | 5.21 | 3.82 | 2.15 | 4.78 | 4.26 | 1.69 | 0.845
15 | CCTGCTAGGTCATCGTCAGCTAATCTACAGTATG | 3.08 | 4.09 | 5.07 | 2.37 | 3.06 | 2.92 | 1.19 | 0.596
16 | ATCTCTAGGTCACAAGTTCAGTGAAAGAGAGGAC | 4.24 | 5.58 | 6.02 | 2.17 | 4.04 | 3.4 | 2.36 | 3.53
17 | CAGCCAAGGTCAGGGCCAGTATAGGAGGAACGTT | 3.64 | 4.92 | 5.59 | 1.64 | 4 | 3.36 | 1.78 | 0.93
18 | CCGACTGGGGCATTAGGTTACCATAAGCCAGCCC | 0.851 | 0.715 | 0.58 | -0.386 | 0.21 | 0.535 | 0.0828 | -0.601
19 | CCTTACGGGTCACTCCAGGTGATAGCATCGGAGT | 2.96 | 4.43 | 4.29 | 1.6 | 4.45 | 4.81 | 0.559 | 1.16
20 | ATGTCTAGGTAACAAGTTCAGTGAAAGAGAGGAC | 1.85 | 1.29 | 1.35 | 0.903 | 0.727 | 1.56 | 0.576 | 2.23
21 | ATACCAAAGTGATCGTGAGGTCGTTGATACTAAC | 1.13 | 0.445 | 0.273 | 1.02 | 0.855 | 2.76 | 2.01 | 3.16
22 | AAAACAGGGTCACTAGGCCAGAGTAGGTACGAAT | 3.35 | 5.4 | 4.84 | 2.95 | 5.7 | 3.48 | 1.18 | 2.76
23 | CGAACTAGGTCAAGGACGGTGAATCTCCGCACGC | 2.96 | 3.53 | 4.38 | 0.975 | 2.64 | 2.88 | 1.24 | -0.409
24 | CGTCAAAGTTCAACTAAGGTAACGTTAAGCACGC | 4.42 | 6.02 | 6.57 | 4.55 | 5.24 | 5.42 | 2.19 | 4.26
25 | GCTTGTAGATCAAGGTGAAGAAAGACTAAGCTAA | -0.485 | -0.139 | -0.0485 | -0.298 | -0.15 | 1.04 | 0.0567 | -0.307
26 | AGTCAATGTTCAGGACGAGGTAACGTAAAGCACG | 0.0341 | 0.243 | 0.459 | -0.371 | 0.279 | 2.16 | 1.78 | 0.209
27 | AAAATGAGGTTACCAAAGATCAGGGAAACGCTTG | 0.885 | 2.37 | 1.81 | 1.54 | 2.93 | 3.06 | 0.766 | 0.152
28 | TCTTGTAGATCAAAGGTTAAGAAGGCCGAAGCCT | 1.58 | 1.95 | 0.702 | 0.627 | 3.37 | 1.51 | -0.402 | 0.0638
